Data on 21 compounds can be found in PubChem BioAssay (NCI).

Compounds without any hit were thinned out: in the full panel of roughly 79,000, 15% have a hit. Unmarked numbers belong to inactive results. The source made the active and inactive calls. No stated cut-off is given here; in the data, active means growth inhibition above about 70%; inactive means the rest.

Experiment [1] is described as follows: NCI Yeast Anticancer Drug Screen. Data for the rad50 strain (AID 155).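 Further: 0% = growth of vehicle-only cultures of the same strain.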 As to conditions: S. cerevisiae rad50 strain growth inhibition; at 50.0 µM; active compounds read high. In short, it runs like this: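 Readout: growth inhibition relative to vehicle-treated cultures. Compound exposure was carried out in a genetically defined yeast strain deficient in DNA damage repair.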

Experiment [2] is described as follows: NCI Yeast Anticancer Drug Screen. Data for the mec2-1 strain (AID 157). As to conditions: S. cerevisiae mec2-1 strain, at 50.0 µM, active compounds read high. In short, it runs like this: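 Growth inhibition is read against vehicle-treated controls after compound exposure of the mec2-1 yeast strain, which is defective in DNA damage repair or cell cycle control.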

Experiment [3] in a line: NCI Yeast Anticancer Drug Screen. Data for the sgs1 mgt1 strain (AID 161).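 Further: 0% = growth of cultures given vehicle only.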 As to conditions: S. cerevisiae sgs1 mgt1 strain, at 50.0 µM, active compounds read high. Put shortly:
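This yeast growth screen uses a strain with defined DNA-repair lesions; compound-treated growth is compared with vehicle-treated growth.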

Experiment [4] is described as follows: NCI Yeast Anticancer Drug Screen. Data for the cln2 rad14 strain (AID 165).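 Further: 0% = growth equal to vehicle treated cultures.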 As to conditions: S. cerevisiae cln2 rad14 strain, at 50.0 µM, active compounds read high. In short, it runs like this: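 Growth inhibition, relative to vehicle-treated controls, is the read-out. The test organism is a yeast strain with defined genetic alterations, cln2 rad14.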
Experiment [5] in a line: NCI Yeast Anticancer Drug Screen. Data for the bub3 strain (AID 167). As to conditions: S. cerevisiae bub3 mutant strain, at 50.0 µM, active compounds read high. Put shortly:
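Readout: yeast growth inhibition, expressed relative to vehicle-only wells. The test organism is a mutant strain from a panel with lesions in DNA repair or checkpoint genes.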

Experiment [6] in a line: NCI Yeast Anticancer Drug Screen. Data for the mlh1 rad18 strain (AID 175). As to conditions: S. cerevisiae mlh1 rad18 strain growth inhibition; at 50.0 µM; active compounds read high. In short, it runs like this:
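Cells of a genetically altered yeast strain, deficient in DNA damage repair, were treated with compound. Their growth was then compared with that of vehicle-treated cultures to give inhibition.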

With `Cc1nn(C(=O)c2cccnc2)c(-c2ccccc2)c1N=Nc1ccc(S(=O)(=O)Nc2ncccn2)cc1`, the growth inhibition in experiment [1] is 23.7%; in experiment [2], 18.4%; in experiment [3], 31.4%; in experiment [4], 33%; in experiment [5] it was 0.7%; in experiment [6] it was 42.5%.
On to `O=C1CC2CCCCC2CC1c1ccccc1` (stereo unspecified), for which the growth inhibition in experiment [1] was 6.35%; in experiment [2] it was -0.4%; in experiment [3] it was -4.55%; in experiment [4], -22.6%; in experiment [5], -22.5%; in experiment [6] it was -12.2%.
With `CCCCCN(CCCCC)C(=O)C(C)C`, the growth inhibition in experiment [1] was -4.45%; in experiment [2], 7.8%; in experiment [3] it was 4.6%; in experiment [4], -30.1%; in experiment [5] it was -2%; in experiment [6], 5.8%.
In the case of `O=[N+]([O-])c1ccn(O)c(=Nc2ccccc2)c1`, the growth inhibition in experiment [1] is 1.7%; in experiment [2], 11.2%; in experiment [3], 5.45%; in experiment [4], -32.5%; in experiment [5] it was -14.9%; in experiment [6], 20.4%.
With `COc1cccc(C(=O)c2ccc(OC)cc2C(=O)O)c1`, the growth inhibition in experiment [1] is 5.95%; in experiment [2], -10.2%; in experiment [3], -2.8%; in experiment [4], -31.9%; in experiment [5] it was 4.3%; in experiment [6], 0.85%.
For `CC1=N/C(=C\c2ccc([N+](=O)[O-])cc2)C(=O)O1`, the growth inhibition in experiment [1] is 19.9%; in experiment [2], 9.05%; in experiment [3], 2.45%; in experiment [4], 4.6%; in experiment [5], 13.2%; in experiment [6] it was 42.8%.
With `CN(C)c1ccccc1CCCCCBr`, the growth inhibition was 8.35% in experiment [1]; 5.5% in experiment [2]; 5.5% in experiment [3]; -37.1% in experiment [4]; -6.7% in experiment [5]; 3.75% in experiment [6].
Consider `O=C1CCSc2nc(-c3ccc4c(c3)OCO4)nn21`, for which the growth inhibition in experiment [1] was 7.2%; in experiment [2], -8.5%; in experiment [3] it was -13.3%; in experiment [4] it was 15.2%; in experiment [5], 4.6%; in experiment [6], 9.2%.
As for `C/C(=N\N(c1ccccc1)c1ccccc1)c1c(O)cc(C)oc1=O`, the growth inhibition was -25.8% in experiment [1]; 8.2% in experiment [2]; 12.9% in experiment [3]; -27.4% in experiment [4]; 3.05% in experiment [5]; 14.8% in experiment [6].
For the compound `O=[N+]([O-])c1cccc([I+]c2cccc([N+](=O)[O-])c2)c1`, the growth inhibition in experiment [1] is 98.5% (active); in experiment [2] it was 95.8% (active); in experiment [3], 97.7% (active); in experiment [4], 96.5% (active); in experiment [5], 97.2% (active); in experiment [6], 98.2% (active).
`Cc1ccccc1N1C(=O)[N+]2(CCCCC2)N=C1[O-]`: the growth inhibition in experiment [1] was -11.1%; in experiment [2], 2.2%; in experiment [3], -13.3%; in experiment [4], -42.5%; in experiment [5], -3.9%; in experiment [6], -12.6%.
`CCOC(=O)c1noc(Oc2ccc(Cl)cc2Cl)n1`: the growth inhibition in experiment [1] is -13.9%; in experiment [2], 0.15%; in experiment [3], -10.8%; in experiment [4], -4.35%; in experiment [5], -9.3%; in experiment [6], 15.1%.
On to `[N-]=[N+]=Nc1ccccc1C(=O)NCCNC(=O)c1ccccc1N=[N+]=[N-]`, for which the growth inhibition is -7.4% in experiment [1]; -31.9% in experiment [2]; 2.25% in experiment [3]; 6.85% in experiment [4]; 2.6% in experiment [5]; 6.75% in experiment [6].
On to `CCSC(SCC)C(SCC)C(OC(=O)c1ccccc1)C(OC(=O)c1ccccc1)C(COC(=O)c1ccccc1)OC(=O)c1ccccc1` (stereo unspecified), for which the growth inhibition was 9.3% in experiment [1]; -2.35% in experiment [2]; -14.4% in experiment [3]; -5.3% in experiment [4]; 4.25% in experiment [5]; 33.3% in experiment [6].
Consider `C=C1CC(CC(=O)C(C)CC2CC(=C)C(=O)O2)OC1=O` (stereo unspecified), for which the growth inhibition in experiment [1] is 14.1%; in experiment [2] it was -30.9%; in experiment [3] it was 14.9%; in experiment [4], 8.4%; in experiment [5], 24.5%; in experiment [6] it was 26.3%.
As to `CSc1ncc2c(n1)-c1ccccc1OC2N1CCCCC1` (stereo unspecified), the growth inhibition in experiment [1] is 9.8%; in experiment [2], 13.7%; in experiment [3] it was 7.4%; in experiment [4], -3.45%; in experiment [5], 23.4%; in experiment [6], 38.7%.
On to `Cc1nc(Nc2ccc(Cl)c(Cl)c2)sc1C(/C=C/c1ccc2c(c1)OCO2)=N/Nc1ccc([N+](=O)[O-])cc1[N+](=O)[O-]`, for which the growth inhibition in experiment [1] is -21.2%; in experiment [2], -14.3%; in experiment [3] it was 3.75%; in experiment [4], 3.45%; in experiment [5] it was -9.55%; in experiment [6], 2.45%.
On to `COC(=O)c1ccccc1NCc1cc(Cl)ccc1O`, for which the growth inhibition in experiment [1] was 96.2% (active); in experiment [2], 97.3% (active); in experiment [3] it was 96.7% (active); in experiment [4], 92.8% (active); in experiment [5] it was 95.8% (active); in experiment [6], 94.9% (active).
As to `NCc1ccc2ccc3ccccc3c2c1`, the growth inhibition in experiment [1] is 11.1%; in experiment [2], -0.95%; in experiment [3] it was -1.35%; in experiment [4], 11.2%; in experiment [5], -4.45%; in experiment [6] it was 19.7%.
As for `CC1(C)N=C(N)N=C(N)N1c1ccc(NC(=O)Nc2ccccc2)cc1`, the growth inhibition is 16.6% in experiment [1]; -13.2% in experiment [2]; 16.1% in experiment [3]; -43.2% in experiment [4]; -2.35% in experiment [5]; 10.3% in experiment [6].
As to `O=C1Nc2ccccc2C12OCCS2` (stereo unspecified), the growth inhibition in experiment [1] was -4.1%; in experiment [2], 25.2%; in experiment [3], 17.2%; in experiment [4], -7.4%; in experiment [5], 5.25%; in experiment [6], 7.25%.
